Inconclusive results are not listed. A call without a number means that no potency is given here. Activity calls are given as the source filed them. Unless noted, calls follow the shape of the dose curve; as a rule, active = well fitted curve in the direction sought with a large enough effect; inconclusive = small, poorly fitted or top-dose-only effect, or another doubt; inactive = no such curve, though single readings can be large; an effect the other way counts as inactive or inconclusive.
tested on: not listed separately; experiment: Cell Viability - LYMP2-024 (AID 988); conditions: LYMP2-024 lymphoblastoid cell viability; series mostly up to 92.2 µM; also: nearly all actives have a fitted effect of over 60% in size
In short: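 qHTS cytotoxicity, human lymphoblastoid line, complete medium; 24 h cpd treatment, 37 C; CellTiter-Glo ATP luminescence readout; tetraoctylammonium bromide positive control; AC50 via Hill fit.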

SMILES	outcome
CCOC(=O)CC(SP(=S)(OC)OC)C(=O)OCC (centres undefined)	inactive
CC(C)c1cccc(C(C)C)c1O	inactive
COP(=S)(OC)Oc1ccc(SC)c(C)c1	inactive
NCCc1ccc(O)cc1	inactive
C[C@]12CCC(=O)C=C1CC[C@@H]1[C@@H]2CC[C@]2(C)C(=O)CC[C@@H]12	inactive
COc1cc(OC)c(OC)cc1C=O	inactive
CCCC(C)(COC(N)=O)COC(N)=O	inactive
O=P1(N(CCCl)CCCl)NCCCO1 (centres undefined)	inactive
Clc1ccc(C(c2ccc(Cl)cc2)C(Cl)(Cl)Cl)cc1	inactive

tested on: not listed separately; experiment: Cell Viability - LYMP2-026 (AID 989); conditions: LYMP2-026 lymphoblastoid cell viability, qHTS; series mostly up to 92.2 µM;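 also: cells exposed to compound for 24 h at 37 °C; nearly all actives have a fitted effect of over 50% in size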
In short: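 Cells are seeded at 2500 per well and held 5 hr at 37 C. Compounds are added in concentration series for 24 hr, then CellTiter-Glo reagent is applied and luminescence read.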

SMILES	outcome
CCOC(=O)CC(SP(=S)(OC)OC)C(=O)OCC (centres undefined)	inactive
CC(C)c1cccc(C(C)C)c1O	inactive
COP(=S)(OC)Oc1ccc(SC)c(C)c1	inactive
NCCc1ccc(O)cc1	inactive
C[C@]12CCC(=O)C=C1CC[C@@H]1[C@@H]2CC[C@]2(C)C(=O)CC[C@@H]12	inactive
COc1cc(OC)c(OC)cc1C=O	inactive
CCCC(C)(COC(N)=O)COC(N)=O	inactive
O=P1(N(CCCl)CCCl)NCCCO1 (centres undefined)	inactive
Clc1ccc(C(c2ccc(Cl)cc2)C(Cl)(Cl)Cl)cc1	inactive

molecular target: Alpha-galactosidase A (Homo sapiens) (UniProt P06280); experiment: Counterscreen for Glucocerebrosidase Inhibitors: qHTS Assay for Human alpha-Galactosidase at pH 4.5 (AID 992); conditions: purified enzyme, fluorogenic substrate; series mostly up to 76.9 µM
Sequence (P06280 whole entry, looked up): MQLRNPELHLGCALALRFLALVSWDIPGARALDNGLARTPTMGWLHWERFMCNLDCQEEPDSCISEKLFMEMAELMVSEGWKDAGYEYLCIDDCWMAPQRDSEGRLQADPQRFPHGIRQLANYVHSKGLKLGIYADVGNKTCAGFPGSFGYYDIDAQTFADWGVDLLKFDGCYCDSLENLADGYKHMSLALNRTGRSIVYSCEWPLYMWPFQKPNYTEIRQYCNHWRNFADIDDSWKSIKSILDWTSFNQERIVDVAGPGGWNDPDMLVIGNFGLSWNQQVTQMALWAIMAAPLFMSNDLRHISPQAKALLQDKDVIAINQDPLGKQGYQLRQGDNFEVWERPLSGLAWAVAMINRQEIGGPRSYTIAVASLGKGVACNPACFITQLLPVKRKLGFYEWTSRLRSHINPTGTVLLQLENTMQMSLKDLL
In short: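 Steps: enzyme (2 nM final), then compound across 0.7 nM to 77 uM, then 80 uM fluorogenic galactopyranoside substrate; incubate 20 min at room temperature; quench at pH 10; measure fluorescence at 365/440 nm.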

SMILES	outcome
CC(C)c1cccc(C(C)C)c1O	inactive
O=C(CCCN1CCC2(CC1)C(=O)NCN2c1ccccc1)c1ccc(F)cc1	inactive
O=c1[nH]oc2c1CCNC2	inactive
NCCc1ccc(O)cc1	inactive
C[C@]12CCC(=O)C=C1CC[C@@H]1[C@@H]2CC[C@]2(C)C(=O)CC[C@@H]12	inactive
O=C(O)CCCc1ccc(N(CCCl)CCCl)cc1	inactive
O=P1(N(CCCl)CCCl)NCCCO1 (centres undefined)	inactive
CCCCC/C=C\C/C=C\C/C=C\C/C=C\CCCC(=O)NCC(=O)O	inactive

tested on: not listed separately; experiment: Cell Viability - LYMP1-002 - Assay at 24 hr (AID 993); conditions: LYMP1-002 lymphoblastoid cells viability; series mostly up to 92.2 µM; also: potency is read from the fitted curve at half-maximal effect
In short: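 Acute toxicity is measured as concentration-dependent loss of cellular ATP in a human lymphoblastoid line (Coriell LYMP1-002) after 24 h treatment in complete medium. ATP is quantified by luciferase luminescence and AC50 derived by Hill modelling.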

SMILES	Potency
CCOC(=O)CC(SP(=S)(OC)OC)C(=O)OCC (centres undefined)	inactive
CC(C)c1cccc(C(C)C)c1O	inactive
COP(=S)(OC)Oc1ccc(SC)c(C)c1	inactive
NCCc1ccc(O)cc1	inactive
C[C@]12CCC(=O)C=C1CC[C@@H]1[C@@H]2CC[C@]2(C)C(=O)CC[C@@H]12	inactive
COc1cc(OC)c(OC)cc1C=O	inactive
CCCC(C)(COC(N)=O)COC(N)=O	inactive
O=C(O)CCCc1ccc(N(CCCl)CCCl)cc1	inactive
O=P1(N(CCCl)CCCl)NCCCO1 (centres undefined)	inactive
Clc1ccc(C(c2ccc(Cl)cc2)C(Cl)(Cl)Cl)cc1	50.1 µM (active)

tested on: not listed separately; experiment: Cell Viability - LYMP1-002 - Assay at 40 hr (AID 994); conditions: LYMP1-002 lymphoblastoid cell viability; series mostly up to 92.2 µM; also: nearly all actives have a fitted effect of over 60% in size; also: potency is read from the fitted curve at half-maximal effect
In short: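 Cells are plated at 2500 per well and rested 5 hr at 37 C. Compounds are added and incubated 40 hr at 37 C. CellTiter-Glo reagent is added for 30 min at room temperature before luminescence is read.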

SMILES	Potency
CCOC(=O)CC(SP(=S)(OC)OC)C(=O)OCC (centres undefined)	inactive
CC(C)c1cccc(C(C)C)c1O	inactive
COP(=S)(OC)Oc1ccc(SC)c(C)c1	inactive
NCCc1ccc(O)cc1	inactive
C[C@]12CCC(=O)C=C1CC[C@@H]1[C@@H]2CC[C@]2(C)C(=O)CC[C@@H]12	inactive
COc1cc(OC)c(OC)cc1C=O	inactive
CCCC(C)(COC(N)=O)COC(N)=O	inactive
O=C(O)CCCc1ccc(N(CCCl)CCCl)cc1	25.1 µM (active)
O=P1(N(CCCl)CCCl)NCCCO1 (centres undefined)	inactive
Clc1ccc(C(c2ccc(Cl)cc2)C(Cl)(Cl)Cl)cc1	inactive

molecular target: alpha-glucosidase (Oryza sativa, rice) (UniProt Q653V4); experiment: Counterscreen for Glucocerebrosidase Inhibitors: qHTS Assay for Rice alpha-Glucosidase at pH 5.0 (AID 997); conditions: rice alpha-glucosidase enzyme activity; series mostly up to 76.9 µM
In short: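 Endpoint fluorogenic assay at pH 5.0: compounds (0.7 nM to 77 uM) titrated against 4 nM rice enzyme and 400 uM 4-MU-alpha-glucoside for 20 min at room temperature; NaOH/glycine stop, read ex 365/em 440 nm, Hill-fitted AC50.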

SMILES	outcome
CC(C)c1cccc(C(C)C)c1O	inactive
O=C(CCCN1CCC2(CC1)C(=O)NCN2c1ccccc1)c1ccc(F)cc1	inactive
O=c1[nH]oc2c1CCNC2	inactive
NCCc1ccc(O)cc1	inactive
C[C@]12CCC(=O)C=C1CC[C@@H]1[C@@H]2CC[C@]2(C)C(=O)CC[C@@H]12	inactive
O=C(O)CCCc1ccc(N(CCCl)CCCl)cc1	inactive
O=P1(N(CCCl)CCCl)NCCCO1 (centres undefined)	inactive
CCCCC/C=C\C/C=C\C/C=C\C/C=C\CCCC(=O)NCC(=O)O	inactive

molecular target: Alpha-galactosidase (Coffea arabica) (UniProt Q42656); experiment: Counterscreen for Glucocerebrosidase Inhibitors: qHTS Assay for Coffee Bean alpha-Galactosidase at pH 5.9 (AID 998); conditions: coffee bean alpha-galactosidase enzyme assay; series mostly up to 76.9 µM
Sequence (Q42656 whole entry, looked up): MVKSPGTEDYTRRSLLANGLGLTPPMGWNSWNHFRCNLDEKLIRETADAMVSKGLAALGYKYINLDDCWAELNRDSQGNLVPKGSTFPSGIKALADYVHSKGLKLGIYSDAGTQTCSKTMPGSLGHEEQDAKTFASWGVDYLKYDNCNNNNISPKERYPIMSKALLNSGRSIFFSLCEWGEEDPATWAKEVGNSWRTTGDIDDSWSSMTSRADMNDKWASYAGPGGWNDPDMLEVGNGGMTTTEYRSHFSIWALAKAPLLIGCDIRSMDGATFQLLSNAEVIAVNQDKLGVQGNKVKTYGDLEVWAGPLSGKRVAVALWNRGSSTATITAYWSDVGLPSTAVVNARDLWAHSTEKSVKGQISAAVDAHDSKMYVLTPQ
In short: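 Fluorogenic 4-MU substrate hydrolysis, 80 uM substrate and 2 nM coffee bean alpha-galactosidase, pH 5.9 citrate buffer, 20 min at room temperature, then NaOH/glycine stop. Titration 0.7 nM–77 uM, normalized to no-enzyme and enzyme controls, AC50 via Hill equation.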

SMILES	outcome
CC(C)c1cccc(C(C)C)c1O	inactive
O=C(CCCN1CCC2(CC1)C(=O)NCN2c1ccccc1)c1ccc(F)cc1	inactive
O=c1[nH]oc2c1CCNC2	inactive
NCCc1ccc(O)cc1	inactive
C[C@]12CCC(=O)C=C1CC[C@@H]1[C@@H]2CC[C@]2(C)C(=O)CC[C@@H]12	inactive
Cn1c(=O)c2[nH]cnc2n(C)c1=O	inactive
O=C(O)CCCc1ccc(N(CCCl)CCCl)cc1	inactive
COc1cc(-c2ccc(=O)[nH]n2)ccc1OC(F)F	inactive
O=P1(N(CCCl)CCCl)NCCCO1 (centres undefined)	inactive
CCCCC/C=C\C/C=C\C/C=C\C/C=C\CCCC(=O)NCC(=O)O	inactive
CC(=O)N1CCN(c2ccc(OC[C@H]3CO[C@](Cn4ccnc4)(c4ccc(Cl)cc4Cl)O3)cc2)CC1	inactive
CC[N+](CC)(CC)CCOc1cccc(OCC[N+](CC)(CC)CC)c1OCC[N+](CC)(CC)CC	inactive

tested on: not listed separately; experiment: Validation of Assay for Modulators of Lamin A Splicing (AID 1459; active = well fitted curve in the direction sought with a large enough effect in the signal ratio; the % refers to the signal ratio;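 also: cells exposed to compound for two days before reading; ratio rise marks activators and ratio drop marks inhibitors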); conditions: Lamin A splicing dual RFP/GFP fluorescence reporter; series mostly up to 9.22 µM
In short: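 S3 HeLa stably expressing lamin A-EGFP splicing minigene and DsRed2, 600 cells/well in Opti-MEM with 2% FBS, treated 48 h at 37C; laser-scanning cytometry gives GFP/RFP total intensity ratio; ancitabine positive control, 0.5% DMSO vehicle.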

SMILES	outcome
CC(C)c1cccc(C(C)C)c1O	inactive
CCC1(c2ccc(N)cc2)CCC(=O)NC1=O (centres undefined)	inactive
O=C(CCCN1CCC2(CC1)C(=O)NCN2c1ccccc1)c1ccc(F)cc1	inactive
CC(NC(C)(C)C)C(=O)c1cccc(Cl)c1 (centres undefined)	inactive
NCCc1ccc(O)cc1	inactive
C[C@]12CCC(=O)C=C1CC[C@@H]1[C@@H]2CC[C@]2(C)C(=O)CC[C@@H]12	inactive
CCCCC/C=C\C/C=C\C/C=C\C/C=C\CCCC(=O)NCC(=O)O	inactive
CC(C)N(CCC(C(N)=O)(c1ccccc1)c1ccccn1)C(C)C (centres undefined)	inactive

— PubChem BioAssay (NCATS)
